S2 tox – Viability Counterscreen for Primary qHTS for Inhibitors of ATXN expression. S2 cells (HEK-293 line with an ATXN2-luciferase reporter) viability, CellTiter-Fluor protease fluorescence, 24 h. Potency, µM (top dose mostly 56.7 µM), hits mostly cytotoxic. 400,000 compounds, 0.49% hits. AID 651635, 2014; also: nearly all actives have a fitted effect of over 40% in size
TGFb SMAD3 inh – qHTS for Inhibitors of TGF-b; HepG2 CAGA-GFP TGF-b/SMAD3 reporter, GFP fluorescence, 18 h; TGF-beta stimulated, 500 pg/mL final; Potency, µM (titrated, usually from 46.1 µM), for inactives: top-dose activity, negative = inhibition, hits mostly inhibitors; 410,000 compounds, 1.2% hits; AID 588855, 2011; also: % is scaled to controls: 0 for no effect and ±100 for the full control effect; nearly all actives have a fitted effect of over 65% in size
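HEPG2 CAGA-GFP reporter cells (1000/well, DMEM with 1% FBS) received compounds, then recombinant TGF-beta at 500 pg/mL final for 18 hours at 37 degrees C. Per-cell GFP summed per well was normalised to unstimulated and stimulated DMSO controls before curve fitting.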
HepG2 viability – qHTS for Inhibitors of TGF-b: Cytotox Counterscreen | HepG2 CAGA-GFP viability, ATP luminescence, 18 h | Potency, µM (titrated, usually from 46.1 µM), for inactives: at the top dose activity change, negative = cytotoxicity, usual class: cytotoxic | 410,000 compounds, 0.76% hits | AID 588856, 2011
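CellTiter-Glo luminescence gave cytotoxicity after 18 hours at 37 degrees C. The cells were HepG2 CAGA-GFP in 1% FBS DMEM, stimulated with 500 pg/mL TGF-beta after compound addition. %Activity was normalised to no-cell wells (complete cell-killing) and DMSO (no toxicity), and curves were fitted and classified.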
TDP1 cell noCPT – qHTS for Inhibitors of human tyrosyl-DNA phosphodiesterase 1 (TDP1): qHTS in cells in absence of CPT; DT40 Tdp1-/- hTDP1 cells, no CPT, ATP luminescence, 48 h; Potency, µM (top dose mostly 46.2 µM), for inactives: at the top dose activity change, negative = growth inhibition, usual class: inhibitors; 420,000 compounds, 15% hits; AID 686978, 2013; also: % is scaled to controls: 0 for no effect and ±100 for the full control effect; nearly all actives have a fitted effect of over 55% in size
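Stably hTDP1-transfected Tdp1-null chicken DT40 cells were treated with library compounds minus camptothecin and grown for at least 48 hr at 37 °C, after which cellular ATP was quantified by luminescence.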
TDP1 cell CPT – qHTS for Inhibitors of human tyrosyl-DNA phosphodiesterase 1 (TDP1): qHTS in cells in presence of CPT; AID 686979, 2013; chicken DT40 Tdp1-/-;hTDP1 cells + 20 nM CPT, ATP luminescence, 48 h; 420,000 compounds, 12% hits; Potency, µM (highest dose often 46.2 µM), for inactives: top-dose activity change, negative = growth inhibition, hits mostly inhibitors; also: % is scaled to controls: 0 for no effect and ±100 for the full control effect; nearly all actives have a fitted effect of over 55% in size
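Chicken DT40 Tdp1-/- cells stably complemented with human TDP1 were seeded at 400 cells/well in medium containing 20 nM camptothecin, exposed to pin-transferred compounds, and grown at 37 °C for at least 48 hr. Viability was read as ATP luminescence.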
ATXN2 expr inh – Primary qHTS for Inhibitors of ATXN expression; 360,000 compounds, 0.72% hits; HEK-293 ATXN2-luciferase reporter, luminescence, 24 h; AID 1745845, 2022; Potency, µM (series often up to 57 µM), for inactives: at the top dose activity change, negative = inhibition, most hits filed as inhibitors; also: % is scaled to controls: 0 for no effect and ±100 for the full control effect; nearly all actives have a fitted effect of over 55% in size
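ATXN2-luciferase reporter cells (luciferase flanked by upstream and downstream ATXN2 gene portions) were treated 24 h at 37 °C with compounds at up to 57 uM. SteadyGlo luminescence gave expression; GF-AFC fluorescence gave viability.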
* hit, by the source's call; ! = not confirmed by another sample. Shown are actives, neighbours in structure and some others; about 17% of the full set was active somewhere. Calls follow the shape of the dose curve; as a rule, active = well fitted curve in the direction sought with a large enough effect; inconclusive = small, poorly fitted or top-dose-only effect, or another doubt; inactive = no such curve, though single readings can be large; an effect the other way counts as inactive or inconclusive. Potency is read from the fitted curve at half-maximal effect.

Screening CN(C(=O)c1cc2c(s1)-c1ccc(Cl)cc1SC2)c1cccc(C(F)(F)F)c1 returned S2 tox inconclusive, TGFb SMAD3 inh -8.7%, HepG2 viability -3.2%, TDP1 cell noCPT 16.4µM*, TDP1 cell CPT 14.6µM* and ATXN2 expr inh -9.5%.
NNC(=O)c1cc(-c2cccs2)nc2ccccc12 was read as S2 tox inactive, TGFb SMAD3 inh 10.2%, HepG2 viability -14.8%, TDP1 cell noCPT inconclusive and TDP1 cell CPT inconclusive.
For O=S(=O)(c1cccc(Br)c1)N1CCN(c2ncnc3scc(-c4ccccc4)c23)CC1 the results were S2 tox inactive, TGFb SMAD3 inh inconclusive, HepG2 viability -13.2%, TDP1 cell noCPT inconclusive and TDP1 cell CPT inconclusive.
Cc1ccc2cc(C)c3nnc(SCC(=O)Nc4nc5c(s4)CCCC5)n3c2c1C was read as S2 tox inactive, TGFb SMAD3 inh -20.2%, HepG2 viability -2.3%, TDP1 cell noCPT inconclusive, TDP1 cell CPT inconclusive and ATXN2 expr inh 14.2%.
C[C@@H]1CN(Cc2ccc3c(c2)CN(Cc2coc4ccccc4c2=O)CCO3)C[C@H](C)O1 was read as S2 tox inactive, TDP1 cell noCPT inconclusive and TDP1 cell CPT inconclusive.
CCc1ccc(CNC(=O)c2cc3c(=O)n(Cc4cccs4)ccc3nc2C)cc1 was read as TGFb SMAD3 inh inconclusive, HepG2 viability -35.0%, TDP1 cell noCPT 23.1µM* and TDP1 cell CPT 18.4µM*.
For O=S(=O)(NC1CCCC1)c1ccc(F)cc1F the results were S2 tox inactive, TGFb SMAD3 inh 1.5%, HepG2 viability 1.6%, TDP1 cell noCPT -5.7% and TDP1 cell CPT -1.2%.
`CCOc1ccc(CCNC(=O)CCc2cn(Cc3ccc(C)cc3)c3ccccc23)cc1` gave TGFb SMAD3 inh inconclusive, HepG2 viability -42.0%, TDP1 cell noCPT 11.6µM* and TDP1 cell CPT inconclusive.
Screening O=C(O)C1=CCC(c2ccc(Cl)c(Cl)c2)N(S(=O)(=O)c2ccc(F)cc2)C1c1cccc(F)c1 (stereo not given) returned TDP1 cell noCPT -6.7% and TDP1 cell CPT 9.3%.
Screening COc1ccc(NC(=S)c2ccc(N(C)C)cc2)cc1 returned S2 tox inconclusive, TGFb SMAD3 inh -1.6%, HepG2 viability 0.5%, TDP1 cell noCPT -25.8%, TDP1 cell CPT inconclusive and ATXN2 expr inh 37.4%.
For O=C(C[n+]1cccc(Br)c1)c1ccc(O)c(O)c1 the results were TGFb SMAD3 inh 0.2%, HepG2 viability -21.7%, TDP1 cell noCPT -18.7% and TDP1 cell CPT 0.7%.
For COc1cccc(CNc2nc(NCc3ccccc3)nc3ccsc23)c1 the results were S2 tox inactive, TGFb SMAD3 inh inconclusive, HepG2 viability -48.5%, TDP1 cell noCPT 4.11µM*, TDP1 cell CPT 2.06µM* and ATXN2 expr inh inconclusive.
O=c1c2ccccc2sn1-c1cc(S(=O)(=O)N2CCOCC2)ccc1N1CCOCC1 was read as S2 tox inactive, TGFb SMAD3 inh 11.2µM*!, HepG2 viability -93.5%, TDP1 cell noCPT 4.47µM*, TDP1 cell CPT 4.47µM* and ATXN2 expr inh -13.9%.
For O=C(NCc1ccncc1)c1nnc(Cc2c(F)cccc2Cl)o1 the results were S2 tox inactive, TGFb SMAD3 inh 0.0%, HepG2 viability 4.9%, TDP1 cell noCPT -13.5%, TDP1 cell CPT -25.8% and ATXN2 expr inh 3.0%.
CSc1ccc(CN2CCC2(C)C(=O)NCc2ccc3c(c2)OCO3)cc1 (stereo not given) was read as S2 tox inconclusive, TGFb SMAD3 inh -27.5%, HepG2 viability -36.7%, TDP1 cell noCPT inconclusive, TDP1 cell CPT 14.6µM* and ATXN2 expr inh -24.0%.
COc1cc(C(C)=O)cc(OC)c1O was read as S2 tox inactive, TGFb SMAD3 inh 20.2%, HepG2 viability 32.9%, TDP1 cell noCPT -21.1%, TDP1 cell CPT 5.5% and ATXN2 expr inh 8.9%.
For CC(C)Cn1c(N)c(C(=O)CSc2ccccc2)c(=O)n(C)c1=O the results were S2 tox inactive, TGFb SMAD3 inh -1.5%, HepG2 viability -0.3%, TDP1 cell noCPT 8.2µM*, TDP1 cell CPT 16.4µM* and ATXN2 expr inh 9.8%.
Screening Cc1csc(=O)n1CC(=O)Nc1ccc(Cl)c(Cl)c1 returned S2 tox inactive, TGFb SMAD3 inh -1.8%, HepG2 viability -32.7%, TDP1 cell noCPT 4.3%, TDP1 cell CPT -28.7% and ATXN2 expr inh -4.4%.
For C#C[C@]1(O)CC[C@H]2[C@@H]3CCc4cc(O)ccc4[C@H]3CC[C@@]21C the results were S2 tox inconclusive, TGFb SMAD3 inh -13.0%, HepG2 viability -3.9%, TDP1 cell noCPT 15µM*, TDP1 cell CPT inconclusive and ATXN2 expr inh -9.0%.
O=C(O)c1ccc(/C=N/NC(=O)c2cc(-c3cccs3)nc3ccccc23)cc1 was read as S2 tox inactive, TGFb SMAD3 inh inconclusive, HepG2 viability 1.9%, TDP1 cell noCPT 11.6µM*, TDP1 cell CPT inconclusive and ATXN2 expr inh 26.2%.
For O=C(CCn1cnc(-c2ccccc2)c1-c1ccccc1)N/N=C/c1ccc(O)cc1 the results were S2 tox inconclusive, TGFb SMAD3 inh 0.4%, HepG2 viability -16.0%, TDP1 cell noCPT inconclusive, TDP1 cell CPT inconclusive and ATXN2 expr inh -33.9%.
Cc1ccc(C(=O)NCCNC(=O)c2ccco2)cn1 was read as S2 tox inactive, TGFb SMAD3 inh 31.0%, HepG2 viability 8.6%, TDP1 cell noCPT 7.1%, TDP1 cell CPT 1.6% and ATXN2 expr inh -1.0%.
